aSyn UTR act: Activators working through SNCA 5'UTR binding (MLPCN) | alpha-synuclein 5'UTR reporter, activators screen | activity score, % (tested at 7.5 µM), hits read low | 7.1% of 300,000 active | AID 1814; in the data active = activity score below about -60%
Numbers without * were called inactive. These entries were drawn from the full list.

SMILES	aSyn UTR act
CCOc1cc(N(CC)CC)ccc1/C=C(/C#N)c1nc2ccccc2[nH]1	-107.4*
O=C(N/N=C/c1cn(Cc2ccccc2)c2ccccc12)c1cc(O)cc(O)c1	62.1
Cc1ccc(CC(=O)O/N=C(\N)c2ccccn2)cc1	-88.5*
COc1ccc(-c2c(C)nc3c(-c4ccc(F)cc4)cnn3c2N)cc1	-142.9*
COc1ccc(C(=O)NCCn2ccc3ccccc32)cc1	-130.9*
CCc1ccc(Nc2ncc3c(n2)CC(C)CC3=O)cc1 (stereo not given)	-134.7*
COc1ccccc1/C=C/C=N/n1c(-c2ccccn2)n[nH]c1=S	-100.2*
COc1cccc(-c2nc(-c3ccc(NC(=O)c4cccs4)cc3)no2)c1	-154.2*
C=CCn1cccc(C(=O)Nc2ccc(SC)cc2)c1=O	-155.1*
Cn1nnnc1Sc1ncnc2scc(-c3ccc(F)cc3)c12	-88.9*
Cc1ccc(C(=O)Nc2ccc(N3CCN(C)CC3)cc2)c(Cl)c1	-162.5*
Cc1ccc(NC(=O)Nc2ccccc2CC[N+](=O)[O-])cc1	-79.5*
O=C(NC1CCCC1)c1cc(-c2ccc(F)cc2)on1	-322.3*
N=C1/C(=C/c2ccc(OCc3ccccc3F)cc2)C(=O)N=C2SC(CC(=O)N3CCOCC3)=NN12	-92.9*
COc1ccc(NC(=O)c2cc3ccccc3oc2=O)c(OC)c1	-112.7*
COc1ccc(-c2nc(-c3ccccn3)no2)cc1	107.4
N#C/C(=C\c1ccccc1[N+](=O)[O-])c1nc(C2CC2)cs1	-263.8*
O=C(N/N=C/c1cc(Br)ccc1O)C(=O)Nc1ccccc1OC(F)(F)C(F)F	82.2
COc1ccc(S(=O)(=O)N2CCN(c3ccccn3)CC2)cc1[N+](=O)[O-]	45.5
COc1ccc(-c2nc3ccc(C)cn3c2NCc2ccc3c(c2)OCO3)cc1	-119.2*
Cc1ccccc1-c1noc(-c2cccs2)n1	-250.6*
O=C(Nc1ccccc1)OCc1ccccn1	-101.7*
Cc1ccc(C(=O)Nc2cnc3ccccc3c2)cc1	103.5
N/C(=N\OC(=O)/C=C/c1ccccc1Cl)c1ccncc1	-126.1*
COc1ccc(NC(=O)c2ccc3ccccc3c2OC)cc1	-214.8*
SMILES	aSyn UTR act
C(=N\Nc1ccccn1)/c1c[nH]c2ccccc12	-114.4*
CN(c1cccc(NC(=O)Nc2cccc(Cl)c2)c1)S(C)(=O)=O	-91.6*
O=c1c(Cl)c(Nc2cccc(Cl)c2)cnn1-c1nc2ccccc2s1	-78.1*
O=C(Nc1cccc(Cl)c1)OCCOc1ccccc1	-139.9*
CC(C)NC(=O)CCCOc1ccc(Cl)cc1Cl	-67.6*
COc1ccc(S(=O)(=O)NCC2CCCN(Cc3ccc(OC)cc3F)C2)cc1 (stereo not given)	-90.0*
O=C(Oc1ccccc1/C=C\C(=O)c1cc2ccccc2o1)c1cccc(F)c1	-233.9*
COc1ccc2cc3c(N)c(C(=O)NCc4ccco4)sc3nc2c1	-191.7*
O=C(c1ccccc1)c1ccc2c(c1)OCCCO2	-63.6*
O=C(NCCSc1ccccc1)c1cncc(Br)c1	-132.2*
CN(C)CCN(C(=O)c1ccc2c(c1)CCCC2)c1nc2cc3c(cc2s1)OCCO3	-75.0*
Cc1cc(C(=O)COC(=O)c2ccc3c(c2)OCO3)c(C)n1Cc1cccs1	-65.5*
Cc1ccc(/C=N/NC(=O)Nc2ccccc2)o1	-79.6*
O=[n+]1c2c(n([O-])c3cc(F)c(N4CCCC4)cc31)CCCC2	-77.0*
O=C(Nc1ccc([N+](=O)[O-])cc1)c1cc(Cl)sc1Cl	-75.7*
O=C(NC(=S)Nc1nc2c(ccc3ccccc32)s1)c1cccs1	-63.2*
Cc1ccc(OCc2nnc(N)s2)cc1C	-62.3*
COc1cc(C(C#N)N2N=C(c3ccccc3)CC2c2ccccc2)ccc1O (stereo not given)	-142.0*
O=C(Nc1ccc(-c2csc(Nc3ccccc3)n2)cc1)c1ccccc1	-86.9*
COc1cccc(C(=O)Nc2ccc(-c3nnc(-c4ccco4)o3)cc2)c1	-127.1*
Cn1c(=O)c2nc(-c3ccccc3)oc2c2ccccc21	-69.3*
N#C/C(=C/c1ccc(N2CCCCC2)o1)c1cccc(F)c1	-333.7*
CCOC(=O)c1c(N/N=C/c2cccnc2)n[nH]c1C	-157.2*
O=C(C#Cc1ccccc1)Nc1ccc(F)cc1	-195.0*
CCOC(=O)c1sc(NC(=O)c2cccc(S(=O)(=O)N3c4ccccc4CC3C)c2)cc1C (stereo not given)	79.5
SMILES	aSyn UTR act
O=C(CO/N=C/c1ccccc1O)N1CCc2ccccc21	-66.9*
COc1ccc(O)c(C(=O)c2cnn(-c3ccccn3)c2)c1	-130.1*
CC1(C)NC(=O)N(CCCOc2ccc3c(c2)CCC3)C1=O	-76.7*
O=C(NCCc1ccc(Cl)cc1)c1ccc(Br)s1	-180.1*
COc1ccc(Nc2oc(COc3ccc(OC)cc3)nc2C#N)cc1	77.9
CN(C)CCN(C(=O)c1ccc(S(=O)(=O)N(C)c2ccccc2)cc1)c1nc2cc3c(cc2s1)OCCO3	-64.4*
S=C(Nc1ccc(Cl)cc1)Nc1ccc2cn[nH]c2c1	-175.0*
COc1ccc(/C=C(\CC(=O)O)c2nc3ccccc3o2)cc1	-108.9*
COc1ccc(Cc2nnc(-c3ccccc3)o2)cc1	-94.1*
COc1ccc(NC(=O)c2cc3ccccc3cc2OC)cc1	-167.6*
O=C(NCCc1ccccc1)Nc1ccc(Cl)cc1	-178.1*
Oc1ccc(-c2nccc(-c3cccs3)n2)cc1	-156.8*
COc1cc2c(cc1OC)CN(C(=O)c1cc3ccccc3oc1=O)CC2	-98.8*
COc1cccc(C(NC(C)=O)c2ccc3cccnc3c2O)c1 (stereo not given)	72.3
NC(=S)N/N=C/c1coc2c(ccc3ccccc32)c1=O	-74.2*
CCOc1ccc(OCC(=O)Nc2nccs2)cc1	69.2
CSc1nnc2c(n1)c(C)nn2-c1cccc(C)c1	-172.1*
CC(CC(=O)Nc1nc2ccccc2[nH]1)c1ccccc1 (stereo not given)	-188.5*
Cn1c(SCC(=O)c2ccccc2)nnc1-c1ccccn1	-128.1*
O=[N+]([O-])c1cccc(-c2nnn(C34CC5CC(CC(C5)C3)C4)n2)c1	-82.1*
O=C(Nc1cccc2ccccc12)C12CC3CC(C1)CC(n1cnc([N+](=O)[O-])n1)(C3)C2	73.0
C=CCn1c(C)csc1=Nc1ccc(C(C)=O)cc1	-98.9*
Cc1cc(C(=O)COc2cccnc2[N+](=O)[O-])c(C)n1-c1ccccc1	99.8
CCOC(=O)c1c(SCC(=O)Nc2nccs2)nc(C)c(C)c1C	-67.7*
CN(C)/C=N/c1ncc(C(=O)c2ccc(Cl)cc2)s1	-72.4*
SMILES	aSyn UTR act
COc1ccc2nc3sc(C(=O)NCCN4CCc5ccccc5C4)cc3cc2c1	-68.8*
CCOc1ccc(N(CC(=O)Nc2ccc(OC)cc2)S(C)(=O)=O)cc1	-69.2*
C(=N\Nc1nc2ccccc2[nH]1)/c1cccc2cccnc12	73.4
COc1ccccc1C(=O)Nc1ccc2c(c1)OCCO2	-124.3*
COc1cc(C2=NOC(C(=O)Nc3ccc(C(C)=O)cc3)C2)cc(OC)c1OC (stereo not given)	-79.9*
Cc1ccc(-c2onc3ccc(C(=O)O)cc23)cc1	-199.9*
O=C(COc1ccc(/C=N/NC(=O)c2ccccc2O)cc1)Nc1ccccc1	-126.4*
O=C(N/N=C/C=C/c1ccccc1)c1ccccn1	-166.5*
COc1ccc(C2=NN(S(C)(=O)=O)C(c3ccc4nccnc4c3)C2)cc1 (stereo not given)	-150.5*
O=C(O)c1cnn(-c2nc(-c3ccc(Cl)cc3)cs2)c1C(F)(F)F	-92.0*
COc1cccc(C(=O)O/N=C(\N)c2ccc(C)cc2)c1	-211.2*
Cc1cc(-c2ccc(Cl)s2)n[nH]1	-79.6*
CN1CCN(c2ccc(NC(=O)c3ccccc3Br)cc2)CC1	-119.8*
CCn1nccc1C(=O)Nc1ccc(C(=O)OC(C)C)cc1	-163.0*
CC(=O)Nc1ccc(C2CC(c3ccc(Cl)cc3)=NN2c2ccccc2)cc1 (stereo not given)	-79.4*
CCOC(=O)c1c(C)[nH]c(C(=O)C(C)Sc2ccc(Cl)cc2)c1C (stereo not given)	-97.4*
O=C(N=Nc1c(O)[nH]c2ccccc12)c1ccco1	-169.6*
Fc1ccccc1N1CCN(c2cnc3ccccc3n2)CC1	-69.9*
